Assay outcomes deposited in PubChem BioAssay by several laboratories.
697 NFkB inh – lowers PMA/ionomycin-induced NF-kB signal in 697 B cells; 697 B-cell NF-kB luciferase reporter, 16 h; inhibition, % at 4 µM; AID 435022; 0.33% of 330,000 active; in the data active = inhibition above about 35%
Mdm2 MdmX PPI – inhibitors of human Mdm2/MdmX interaction; O15151+Q00987; SaOS-2 split-luciferase Mdm2/MdmX complementation, luminescence; inhibition, % at 8 µM; 3% of 330,000 active; AID 485346;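 active = inhibition of at least 50% at 8 µM in the primary screen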
Target sequence (O15151 whole entry, looked up): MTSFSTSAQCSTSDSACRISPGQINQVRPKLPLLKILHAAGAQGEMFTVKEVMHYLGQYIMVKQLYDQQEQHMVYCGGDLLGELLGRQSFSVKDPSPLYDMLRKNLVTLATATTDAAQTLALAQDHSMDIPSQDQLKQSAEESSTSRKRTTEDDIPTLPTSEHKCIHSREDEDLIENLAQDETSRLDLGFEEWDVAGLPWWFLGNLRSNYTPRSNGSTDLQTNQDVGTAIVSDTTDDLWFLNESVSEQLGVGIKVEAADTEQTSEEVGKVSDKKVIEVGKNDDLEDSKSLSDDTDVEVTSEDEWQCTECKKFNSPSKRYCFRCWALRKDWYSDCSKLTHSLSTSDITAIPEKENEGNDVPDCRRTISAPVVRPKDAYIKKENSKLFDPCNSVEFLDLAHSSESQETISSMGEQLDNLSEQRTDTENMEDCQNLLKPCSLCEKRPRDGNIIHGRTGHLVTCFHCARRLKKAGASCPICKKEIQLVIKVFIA
Target sequence (Q00987 whole entry, looked up): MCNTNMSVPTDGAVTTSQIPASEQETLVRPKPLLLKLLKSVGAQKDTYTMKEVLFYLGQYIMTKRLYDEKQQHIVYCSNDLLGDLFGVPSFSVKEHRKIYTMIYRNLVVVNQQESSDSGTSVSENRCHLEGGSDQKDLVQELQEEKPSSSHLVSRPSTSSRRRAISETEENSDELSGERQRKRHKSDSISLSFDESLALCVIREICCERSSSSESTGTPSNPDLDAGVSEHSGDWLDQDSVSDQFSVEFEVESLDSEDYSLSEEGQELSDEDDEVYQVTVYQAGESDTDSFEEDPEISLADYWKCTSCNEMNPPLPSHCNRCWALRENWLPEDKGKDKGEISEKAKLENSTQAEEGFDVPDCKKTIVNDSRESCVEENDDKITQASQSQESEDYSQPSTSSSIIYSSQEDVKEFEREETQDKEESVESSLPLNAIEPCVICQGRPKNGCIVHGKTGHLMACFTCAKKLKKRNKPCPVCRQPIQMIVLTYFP
Bfl-1 A1 inh – inhibitors of the anti-apoptotic protein A1, read as caspase activation; 0.066% of 330,000 active; caspase activation, % (test concentration not listed); MEF A1-2A-BIM cells, Caspase-Glo 3/7 luminescence, 3 h; percent of clofoctol response, vehicle zero;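 active = over half of replicate activation scores above 10%, or exactly half above 10 with the replicate mean above 10; inconclusive = replicate mean below 10 yet half the replicates above 10; inactive = over half of replicates below 10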
Beta apoptosis – beta cell apoptosis inhibition. INS-1E cytokine-induced death, ATP luminescence, 48 h; percent of positive-control rescue, neutral wells zero. protection from apoptosis, % (concentration not given with the values). 0.8% of 300,000 active;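 active = Every replicate reaches about 75%, or at least half do and their mean reaches it too, limit read from the data; inconclusive = At least half of replicates reach the limit but their mean does not; inactive = Under half of replicates reach the limit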;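 note: higher means more ATP so stronger rescue from cytokine killing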
Jurkat NFkB inh – inhibitors of the PMA/ionomycin-induced NF-kB reporter in Jurkat cells; inhibition, % at 4 µM; PMA/ionomycin-induced NF-kB luciferase reporter, luminescence; 0.53% of 330,000 active; in the data active = inhibition above about 50%
NTR1 agonist – NTR1 (human) agonism | AID 493036 | 0.17% of 330,000 active | NTR1-U2OS beta-arrestin-GFP spot imaging, agonist mode | activation, % at 20 µM | P30989;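 active = activation at or above 40% of the spot to cytoplasm intensity ratio, with at least 20 cells analyzed; inconclusive = wells under 20 cells, flagged as cytotoxic or low count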
Jurkat NFkB conf – lowers PMA/ionomycin-induced NF-kB signal in Jurkat cells; 27% of 2,700 active; Jurkat NF-kB luciferase, 16 h; AID 435020; inhibition, % at 4 µM; shares compounds with Jurkat NFkB inh;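 active = inhibition reaching about 45% at 4 µM in either replicate, limit read from the data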
697 NFkB conf – inhibitors of the PMA/ionomycin-induced NF-kB reporter in 697 B cells, retest; shares compounds with 697 NFkB inh; 697 B-cell NF-kB luciferase, 16 h; inhibition, % at 4 µM; 35% of 2,000 active; AID 449746; in the data active = inhibition mostly above about 28%, no sharp cut-off; inactive = mostly below about 22%
A number is an active result; n = inactive; u = inconclusive; x = no result shown. Shown are actives, neighbours in structure and some others; about 3.8% of the full set was active somewhere.

SMILES	697 NFkB inh	Mdm2 MdmX PPI	Bfl-1 A1 inh	Beta apoptosis	Jurkat NFkB inh	NTR1 agonist	Jurkat NFkB conf	others
CCOc1cc(/C=N/NC(=O)C2CC2)ccc1OC(C)C	n	n	n	n	n	n	x
CCN1CCc2c(sc(NC(=O)c3ccc(S(=O)(=O)N(C)CC4CCCO4)cc3)c2C(N)=O)C1 (stereo not given)	n	n	n	n	n	n	x
Cc1c(C(=O)Nc2ccccc2)cnn1-c1ccccc1	n	n	n	n	n	n	x
NC(=O)c1ccsc1NC(=O)c1ccc(N2CCCC2=O)cc1	n	n	n	n	n	n	n
CCOC(=O)c1ccc(Nc2ncnc3c2cnn3C)cc1	n	n	n	n	n	n	x
CCCn1c(N)c(C(=O)CSc2nnc(-c3ccoc3C)n2C)c(=O)n(C)c1=O	n	n	n	n	n	n	x
O=C(COC(=O)c1ccc(F)c(S(=O)(=O)N2CCOCC2)c1)NCc1ccccc1	n	n	n	n	n	n	x
Cc1noc(C)c1COc1ccc(C(=O)NNC(=O)c2ccccc2)cc1	n	n	n	x	63	n	n
Cc1ccc(C(=O)CSc2nnc3ccccn23)c(C)c1	n	n	n	n	n	n	n
CN(C)CCCNS(=O)(=O)c1ccc(N2CCN(Cc3ccc4c(c3)OCO4)CC2)c([N+](=O)[O-])c1	n	n	n	n	62.4	n	n
COc1ccc(C(=O)Nc2nnc(SCC(=O)Nc3ccc(NC(C)=O)cc3)s2)c(OC)c1	71	n	n	n	n	n	n	697 NFkB conf=61
COc1ccc2oc(C(=O)N3CCc4ccccc43)c(C)c2c1	n	n	n	n	n	n	n	697 NFkB conf=n
O=C(Cc1coc2cc(O)ccc12)NNC(=O)c1ccc(Br)s1	n	n	n	n	n	n	x
CNC(=S)NNC(=O)c1cc(-c2cccnc2)nc2ccccc12	n	n	n	n	n	n	x
O=C(CN1CCN(c2ccccn2)CC1)Nc1ccc([N+](=O)[O-])cc1C(=O)Nc1ccccc1F	n	n	n	n	n	n	x
COc1ccc(C(=O)O/N=C/c2ccc(S(=O)(=O)c3ccc(Cl)cc3)nc2)cc1	n	n	n	n	n	n	x
COCCNC(=O)C1CCC(CNS(=O)(=O)c2c(C)cc(C)cc2C)CC1 (stereo not given)	n	n	n	n	n	n	x
COc1ccc(OC)c(-c2nn(-c3ccccc3)cc2C(=O)N2CCc3ccccc3C2)c1	n	n	n	n	n	n	x
COc1ccc(N=Nc2cc(C)ccc2O)cc1	n	n	n	n	n	n	n
CCCC(=O)Nc1ccc(-c2nc3cc(C)ccc3o2)cc1	n	n	n	n	n	n	n	697 NFkB conf=n
Cc1ccc(CNc2nc(C)c(C(=O)N(C)C)s2)cc1	n	n	n	n	n	n	x
Cc1cccc(N(C)S(=O)(=O)c2c[nH]c3ccc([N+](=O)[O-])cc23)c1	n	n	x	x	n	n	x
CCCOc1ccc(/C=N/Nc2ccccc2[N+](=O)[O-])c(O)c1	n	n	n	n	n	n	x	697 NFkB conf=n
CC(=O)Nc1ccc(S(=O)(=O)Nc2cccc3cccnc23)cc1	n	n	n	n	n	n	x
CN(C)c1ccc(N=Nc2cccc3ccoc23)cc1	n	n	n	n	n	n	x
SMILES	697 NFkB inh	Mdm2 MdmX PPI	Bfl-1 A1 inh	Beta apoptosis	Jurkat NFkB inh	NTR1 agonist	Jurkat NFkB conf	others
O=C(Nc1ccc2c(c1)OCCO2)c1ccc(Cl)cc1Cl	n	n	n	x	n	n	n	697 NFkB conf=n
Cn1nc(-c2ccc(Cl)cc2)c2cc(C(=O)NCC3CCCO3)sc21 (stereo not given)	n	n	n	n	n	n	x
Cc1cc(C)cc(NC(=O)CN(C)CC(=O)N(CC(C)C)c2c(N)n(CC(C)C)c(=O)[nH]c2=O)c1	n	n	n	n	n	n	x
O=c1c2ccccc2cnn1-c1ccc2ccccc2c1	n	n	n	n	n	n	n	697 NFkB conf=n
Cn1c(=O)[nH]c(=O)c2c1nc(CN1CCN(c3cccc(Cl)c3)CC1)n2CCCc1ccccc1	n	n	n	n	n	n	x
Cc1cc(NC(=O)CCC(=O)N(CC(=O)NCC2CCCO2)c2ccc(C(C)C)cc2)no1 (stereo not given)	n	n	n	n	n	n	x
CCOC(=O)C1(Cc2cccc(Cl)c2)CCCN(C(=O)CN2C(=O)CSC2=O)C1 (stereo not given)	n	n	n	n	n	n	x
Cc1cc(C(=O)N2CCN(c3cc(Cl)ccc3C)CC2)on1	n	n	n	n	n	n	x
C[C@H]1CN([C@@H](C)CO)C(=O)Cc2cc(NC(=O)Cn3cnnn3)ccc2O[C@H]1CN(C)Cc1ccncc1	n	n	n	n	n	n	x
O=C(c1ccc(Cl)s1)N1CCc2ccccc21	n	n	n	n	n	n	x
CCOc1ccccc1-n1c(CN2CCN(C(=O)c3ccco3)CC2)nc2ccccc2c1=O	n	n	n	n	95	n	n
NC(=O)c1ccsc1NC(=O)c1ccc2c(c1)CCCC2	n	n	n	n	n	n	n	697 NFkB conf=n
COc1cc(OC)cc(C(=O)NCCCNC(=O)c2ccccn2)c1	n	n	n	n	n	n	x
CC(C)(O)c1[nH]c2ccc(C#N)cc2c1C(C)(C)O	59	n	n	n	63	n	88	697 NFkB conf=60
COc1ccccc1CNC(=O)c1ccccc1NC(=O)C1=C(C)OCCS1	n	n	n	n	n	n	x
Cc1nc(=O)c(-c2ccccc2)c(C)n1-c1ccccc1Cl	n	n	n	n	n	n	x
CC1CCN(c2ncnc3c2cnn3-c2ccccc2)CC1	n	n	n	x	n	n	n
CCC(=O)Nc1cc(-c2nn(C)c(=O)c3ccccc23)ccc1OC	n	n	n	n	n	n	x
CC1CCCCC1NC(=O)Cn1cc([N+](=O)[O-])ccc1=O (stereo not given)	n	n	n	n	n	n	x
Cc1c(-c2nc(N)nc(Nc3ccccc3F)n2)oc2ccccc12	n	n	n	n	n	n	n
Cc1nc(-c2ccccc2)sc1-c1ccn[nH]1	n	n	n	n	n	n	n
CCC(C)NC(=O)c1cc2cc3ccc(OC)cc3nc2s1 (stereo not given)	n	n	n	x	n	n	n	697 NFkB conf=n
O=C(NCc1nnnn1-c1ccc(F)c(F)c1)c1cc2ccccc2o1	n	n	n	n	n	n	x
COc1ccc(N/N=C(\C#N)C(=N)N2CCCCC2)cc1	n	n	n	n	n	n	x
O=C(CCNC(=O)c1ccc(Br)cc1)Nc1nc2ccccc2[nH]1	n	n	x	x	n	n	x
SMILES	697 NFkB inh	Mdm2 MdmX PPI	Bfl-1 A1 inh	Beta apoptosis	Jurkat NFkB inh	NTR1 agonist	Jurkat NFkB conf	others
COc1cc2oc(-c3ccc(O)cc3)cc(=O)c2c(O)c1OC	n	n	n	n	n	n	x
COc1cccc(NC(=O)CCNS(=O)(=O)c2cccc3nonc23)c1	n	n	n	n	n	n	x
COc1cc(/C=N/N(C)c2ccccc2)ccc1O	n	n	n	n	n	n	n
CCOC(=O)c1sc(NC(=O)c2ccc(S(=O)(=O)N(C)C)cc2)cc1C	n	n	n	n	n	n	x
Fc1ccc(NC(=S)N2CCCN(c3ccc(C(F)(F)F)cn3)CC2)c(F)c1	54	n	n	n	66	n	n	697 NFkB conf=n
COc1ccc(/C=C2\SC(=O)N(CCCC(=O)Nc3ccc(C(=O)O)cc3)C2=O)cc1OC	62.3	n	n	n	n	n	x	697 NFkB conf=70.8
O=C(/C=C/c1ccccc1)Nc1ccc2c(c1)OCCO2	n	n	n	n	n	n	x	697 NFkB conf=n
